Growth data for 15 compounds are collected here from PubChem BioAssay (NCI).

Among the test systems are HT29 colon; SNB-75 CNS; SNB-19 CNS; U251 CNS; PC-3 prostate; SK-MEL-5 melanoma; UACC-62 melanoma; LOX IMVI melanoma; SK-MEL-28 melanoma; HCT-15 colon.
What all share (test): NCI-60 one-dose screen, 48 h (100 = growth as untreated, 0 = no growth, -100 = all killed)
Common to all, as to details: 10 µM

Compounds without any hit were thinned out: in the full panel of roughly 83,000, 20% have a hit.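 The endpoint reported here, percent growth, reads 100 for growth as untreated, 0 for no net growth and -100 for all cells dead.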 A number with no mark means an inactive call. Active and inactive are the calls of the source. The calls were made as follows: active = growth percent below 10; inactive = the rest.

With `Nc1ccn(Cc2nnc(CCC(=O)c3nc4ccccc4[nH]3)o2)c(=O)n1`, the growth was 89.5% in the experiment with HT29 colon; 67.5% with SNB-75 CNS; 91% with SNB-19 CNS; 85.6% with U251 CNS; 77% in the experiment on PC-3 prostate; 68.9% in the experiment on SK-MEL-5 melanoma. Further, the results for the growth with UACC-62 melanoma, with LOX IMVI melanoma and in the experiment with SK-MEL-28 melanoma were 66.2%, 53.9% and 104%, respectively.

Take `O=c1cn[nH]c2ccc(Br)cc12`: the growth with HCT-15 colon is 104%; in the experiment on HT29 colon, 95.7%; in the experiment with SNB-75 CNS, 96.2%; in the experiment with SNB-19 CNS, 106%; with SK-MEL-5 melanoma, 100%; with UACC-62 melanoma, 112%. For the same compound, the growth in the experiment with LOX IMVI melanoma was 97.2%; with SK-MEL-28 melanoma it was 123%.

Consider `COc1cc2c(cc1NC(=O)C(Cl)Cl)-c1ccc(NC(=O)C(Cl)Cl)cc1C2`, for which the growth with HCT-15 colon was -7.21% (active); in the experiment with HT29 colon, -35.3% (active); in the experiment on SNB-75 CNS it was -29.6% (active); in the experiment on SNB-19 CNS, 3.35% (active); in the experiment with SK-MEL-5 melanoma it was 22.5%; in the experiment on UACC-62 melanoma it was -22.2% (active). Moreover, the growth in the experiment with LOX IMVI melanoma was 67%; in the experiment with SK-MEL-28 melanoma, -54.7% (active).

Consider `CC(=O)Nc1cc2c(cc1Cl)Cc1cc(Cl)ccc1-2`, for which the growth in the experiment on HCT-15 colon is 85.9%; with HT29 colon, 99.4%; in the experiment with SNB-75 CNS it was 64.1%; in the experiment on U251 CNS, 89.1%; with PC-3 prostate, 86.1%; in the experiment with SK-MEL-5 melanoma it was 86.6%. The growth in the experiment with LOX IMVI melanoma was 89.7%; with SK-MEL-28 melanoma, 104%.

For the compound `O=C(Nc1ccc(OCc2nnc(-c3ccc(Cl)cc3)o2)c(F)c1)Nc1ccc(Cl)c(C(F)(F)F)c1`, the growth with HCT-15 colon is 9.78% (active); in the experiment on HT29 colon, -3.97% (active); with SNB-75 CNS, 20.4%; with U251 CNS, -2.02% (active); in the experiment with PC-3 prostate it was 5.92% (active); in the experiment on SK-MEL-5 melanoma, -35.7% (active). Further, the growth in the experiment on LOX IMVI melanoma is 3.22% (active); in the experiment with SK-MEL-28 melanoma, 20.2%.

For `CCN(CC)CCCC(C)N=C(C1=C(C(=NC(C)CCCN(CC)CC)c2cccc(OC)c2)C(=O)NC1=O)c1cccc(OC)c1` (stereo unspecified), the growth is -30.7% (active) with HCT-15 colon; -10.5% (active) in the experiment on HT29 colon; -28.5% (active) in the experiment with SNB-75 CNS; -51.3% (active) with U251 CNS; 3.15% (active) in the experiment on PC-3 prostate; -93.8% (active) with SK-MEL-5 melanoma. In addition, the growth with UACC-62 melanoma was -75.4% (active); with LOX IMVI melanoma, -73.9% (active); with SK-MEL-28 melanoma, -69.1% (active).

Consider `COc1ccc(C(=O)c2ccccc2CN2C(=O)c3ccccc3C2=O)cc1`, for which the growth was 112% in the experiment on HCT-15 colon; 99.7% with HT29 colon; 92% in the experiment with SNB-75 CNS; 99.6% in the experiment on SNB-19 CNS; 100% in the experiment on SK-MEL-5 melanoma; 97.2% in the experiment with UACC-62 melanoma. For the same compound, the growth was 94.3% with LOX IMVI melanoma and 114% with SK-MEL-28 melanoma.

With `COc1ccc(-c2nc(-c3nc4ccc(C)cc4[nH]3)cc3c2[nH]c2ccccc23)cc1`, the growth in the experiment on HCT-15 colon is 29.7%; in the experiment on HT29 colon, 30%; in the experiment on SNB-19 CNS, 84.1%; in the experiment on U251 CNS, 34.8%; in the experiment with PC-3 prostate, 43.8%; in the experiment with SK-MEL-5 melanoma, 35.6%. Besides, the growth in the experiment on UACC-62 melanoma was 21%; in the experiment with LOX IMVI melanoma it was 25.8%; with SK-MEL-28 melanoma it was 71.7%.

For the compound `COc1ccc(-c2n[nH]nc2-c2cc(OC)c(OC)c(OC)c2)cc1`, the growth was 25.8% in the experiment on HCT-15 colon; 4.38% (active) with HT29 colon; 50.1% with SNB-75 CNS; 58.3% in the experiment with SNB-19 CNS; -53.9% (active) in the experiment on SK-MEL-5 melanoma; 38.4% with UACC-62 melanoma. The growth with LOX IMVI melanoma was 9.46% (active); with SK-MEL-28 melanoma it was 64.4%.

Turning to `CS(=O)(=O)c1nccc(-c2c(-c3cccc(OCCc4ccccc4)c3)nc3sccn23)n1`, the growth was 99.7% in the experiment with HT29 colon; 98.4% in the experiment with SNB-75 CNS; 92.6% in the experiment with SNB-19 CNS; 99.4% with U251 CNS; 86.9% in the experiment with PC-3 prostate; 78.3% in the experiment with SK-MEL-5 melanoma. Besides, the growth is 85.9% with UACC-62 melanoma, 94.2% with LOX IMVI melanoma and 112% in the experiment with SK-MEL-28 melanoma.

`Cc1ccc(C(C)C)c(O)c1NC(=O)OC(C)C`: the growth was 92.2% in the experiment with HCT-15 colon; 77.5% in the experiment on SNB-75 CNS; 99.4% in the experiment on SNB-19 CNS; 105% with U251 CNS; 97.6% in the experiment on SK-MEL-5 melanoma; 92% with UACC-62 melanoma. Moreover, the growth with LOX IMVI melanoma was 99.4%; with SK-MEL-28 melanoma it was 101%.

`CC(=O)COc1ccc(Cl)cc1Cl`: the growth was 107% in the experiment with HCT-15 colon; 105% in the experiment on HT29 colon; 118% with SNB-19 CNS; 102% in the experiment on PC-3 prostate; 99.8% in the experiment on SK-MEL-5 melanoma; 96.7% in the experiment on UACC-62 melanoma. The growth in the experiment with LOX IMVI melanoma is 94.9%; with SK-MEL-28 melanoma it was 113%.

As for `COc1cc(C2CC(c3ccc4c(c3)OCO4)=NN2c2ccccc2)cc(OC)c1OC` (stereo unspecified), the growth in the experiment on HCT-15 colon was 81%; with SNB-75 CNS it was 58.8%; with SNB-19 CNS, 84.8%; with U251 CNS, 38.9%; in the experiment on PC-3 prostate, 92.6%; in the experiment on SK-MEL-5 melanoma it was 86%. The growth with UACC-62 melanoma was 76.7%; in the experiment with LOX IMVI melanoma, 89.4%; in the experiment on SK-MEL-28 melanoma it was 99.7%.

As to `Nc1nc(-c2cccnc2)nc2c1sc(=S)n2-c1ccccc1`, the growth was 104% in the experiment on HCT-15 colon; 94.6% in the experiment on HT29 colon; 94.9% in the experiment on SNB-75 CNS; 95% in the experiment on SNB-19 CNS; 98.6% in the experiment on SK-MEL-5 melanoma; 101% in the experiment on UACC-62 melanoma. For the same compound, the growth in the experiment on LOX IMVI melanoma is 93.7%; in the experiment with SK-MEL-28 melanoma, 116%.

For `C[n+]1c2ccccc2nc2ccccc21`, the growth in the experiment with HCT-15 colon was 21.3%; in the experiment on HT29 colon, 21.2%; in the experiment with SNB-75 CNS, 22.8%; in the experiment with U251 CNS, 4.11% (active); with PC-3 prostate, 7.71% (active); with SK-MEL-5 melanoma, 3.8% (active). Moreover, the growth with UACC-62 melanoma was -34.3% (active); in the experiment with LOX IMVI melanoma, -36.5% (active); in the experiment with SK-MEL-28 melanoma it was -2.36% (active).
